The sample as a whole holds a higher share of hits than the screen did.
NS1 inh: inhibitors of influenza NS1 protein function | Potency, µM (series often up to 46.1 µM), without a hit: at the top dose activity, positive = more growth | actives 0.4% (n = 270,000) | AID 2326; calls by dose curve; note: potency is the fitted concentration of half-maximal effect; actives are rising curves; nearly all actives have a fitted effect of over 50% in size
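Read-out: OD600 growth recovery of NS1-expressing budding yeast. Cells grown overnight at 30C in -URA glucose medium, washed, resuspended and diluted 1:100 in 2% galactose assay medium, pH 6.0. Same strain lacking NS1 served as positive control.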
TbPYK inhibitor: blocks Trypanosoma brucei pyruvate kinase. Q57TT1. TbPYK enzyme, Kinase-Glo Plus ATP luminescence, 45 min. Potency, µM (titrated, usually from 76.8 µM), without a hit: at the highest dose activity, negative = inhibition, most hits filed as inhibitors. actives 0.12% (n = 410,000); note: potency is the fitted concentration of half-maximal effect; % is set by controls: 0 for no effect and ±100 for the full control effect; nearly all actives have a fitted effect of over 50% in size
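Enzyme and substrate buffer are dispensed first and compound is pin-transferred. ADP at 130 uM final then starts the reaction, which runs 45 min at room temperature. Detection reagent is added for 10 min before luminescence is imaged.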
Shiga toxin inh: blocks Shiga toxin action in Vero cells; Vero cells, Shiga toxin protein synthesis inhibition reporter; inhibition, % at 38.7 µM; actives 9.2% (n = 290,000); AID 2315; in the data active = inhibition mostly above about 28%, no sharp cut-off; inactive = mostly below about 43%; note: 0% is about no effect
LmPK inhibitor: inhibitors of Leishmania mexicana pyruvate kinase. Q27686. purified LmPK, Kinase-Glo ATP luminescence, 1 h. Potency, µM (series often up to 57.5 µM), for the others: at the highest dose activity change, negative = inhibition, actives largely listed as inhibitors. actives 0.37% (n = 290,000); note: potency is the fitted concentration of half-maximal effect; % is set by controls: 0 for no effect and ±100 for the full control effect
Target sequence (Q27686 whole entry, looked up): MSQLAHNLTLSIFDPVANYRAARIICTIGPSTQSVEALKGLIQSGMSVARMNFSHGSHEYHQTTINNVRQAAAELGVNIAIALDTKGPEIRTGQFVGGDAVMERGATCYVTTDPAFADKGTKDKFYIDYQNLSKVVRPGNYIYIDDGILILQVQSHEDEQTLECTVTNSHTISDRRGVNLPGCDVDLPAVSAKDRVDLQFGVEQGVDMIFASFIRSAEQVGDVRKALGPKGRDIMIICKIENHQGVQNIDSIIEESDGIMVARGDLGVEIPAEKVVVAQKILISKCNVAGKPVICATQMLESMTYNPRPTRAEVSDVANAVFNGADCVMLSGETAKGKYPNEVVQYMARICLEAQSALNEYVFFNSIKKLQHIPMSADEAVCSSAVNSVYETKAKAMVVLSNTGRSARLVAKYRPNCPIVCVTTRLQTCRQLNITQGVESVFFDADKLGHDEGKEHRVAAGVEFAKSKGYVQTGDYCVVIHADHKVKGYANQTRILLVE
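Purified LmPK (0.1 nM) with 0.5 mM PEP and 0.1 mM ADP in imidazole buffer pH 7.2 with MgCl2/KCl, 1 h at room temperature. ATP formed was read by luciferase luminescence and normalized to no-enzyme and uninhibited controls.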
SARS PLP yeast: inhibitors of SARS-CoV papain-like protease in yeast | S. cerevisiae expressing SARS-CoV PLpro, growth rescue | Potency, µM (top dose mostly 32.9 µM), for the others: at the top dose activity, positive = growth rescue, actives largely listed as activators | AID 485353 | actives 0.19% (n = 330,000); calls by dose curve; note: potency is the fitted concentration of half-maximal effect; 0% is about no effect; nearly all actives have a fitted effect of over 55% in size
Cycloheximide cs: affects cycloheximide protein synthesis inhibition readout, counter-screen; AID 2314; actives 12% (n = 300,000); max response, %; cell reporter, cycloheximide protein synthesis inhibition counterscreen; in the data active = max response mostly above about 13%, no sharp cut-off; inactive = mostly below about 14%; note: read at 38.3 µM for the half of the compounds with a filed dose; 0% is about no effect
The depositor's hits bear a star; u = inconclusive; x = no result given; + = active, no number; [ ] = remark or other dose. Unless noted, calls come from the whole dose curve; as a rule, active = well fitted curve in the direction sought with a large enough effect; inconclusive = small, poorly fitted or top-dose-only effect, or another doubt; inactive = no such curve, though single readings can be large; an effect the other way counts as inactive or inconclusive.

SMILES	NS1 inh	TbPYK inhibitor	Shiga toxin inh	LmPK inhibitor	SARS PLP yeast	Cycloheximide cs
Clc1cc(Cl)cc(C2=NC(Cc3ccccc3)CO2)c1 (centres undefined)	x	0.0%	x	x	x	x
Cc1cc(C)cc(NC(=O)Cn2c(=O)n(-c3ccc(C)c(C)c3)c(=O)c3oc4ccccc4c32)c1	x	-2.3%	x	x	x	x
Oc1ccccc1/C=N/NC(=S)NC1CC2C=CC1C2 (centres undefined)	-4.2%	-20.9%	56.8*	2.4%	-0.3%	35.4*
Cc1sc2nc3c4ccccc4c(NCc4ccco4)nn3c(=O)c2c1C	-6.4%	-8.6%	134.8*	-8.6%	-1.2%	73.3*
COc1ccc(C(=O)CSc2n[nH]c(=O)n2Cc2ccco2)cc1	-4.2%	-8.9%	43.7*	0.8%	-0.7%	32.4*
NC(=O)c1ccc(NC(=O)c2cnc3ccccc3n2)cc1	-3.2%	0.8%	79.7*	-3.6%	-0.3%	36.8*
O=C(/C(=C/c1cccnc1)n1ccnc1)c1ccc(Cl)cc1Cl	0.4%	4.1%	11.4	2.8%	0.5%	-2.3
COc1ccc(C(=O)Nc2ccc(S(=O)(=O)N3CCCC3)cc2)cc1[N+](=O)[O-]	4.1%	0.2%	-1.6	-5.8%	0.7%	-2.5
Cc1cc(C(=O)N/N=C/c2cccnc2)c(C)o1	4.4%	-18.3%	8.3	-11.4%	-1.7%	16.4*
O=C(NN=Cc1ccc(O)c(O)c1)c1ccccc1	x	14.9%	x	x	x	x
CC(C)CNC(=O)/C(C#N)=C1\N=C(NC(=O)c2ccco2)c2ccccc21	-23.9%	-3.5%	34.0	-0.6%	-3.0%	12.4*
COc1cc(OC)c(OC)cc1/C=C(\C#N)C(=O)NCc1cccs1	3.5%	2.4%	10.1	-0.8%	1.8%	0.9
COc1cc(NC(=O)c2ccc(N)nc2)cc(C(=O)Nc2cccc(C(F)(F)F)c2)c1	-0.3%	-3.9%	54.8*	-3.2%	-1.5%	13.1
CN(C)c1ccc(CNc2ccc3c(c2)ncn3C(C)(C)C)cc1	-1.8%	-8.4%	58.3*	1.7%	0.0%	27.9*
Cc1[nH]c2ccccc2c1/C=N/NC(=O)c1cccc(Br)c1	-0.4%	0.0%	40.0	-2.5%	-0.9%	26.4*
O=C(NC1CCCCCC1)c1cccc(N2CCCC2=O)c1	3.2%	-18.0%	33.1*	-15.4%	0.1%	45.8*
N/C(=N\OC(=O)c1ccc2ccccc2c1)c1ccccc1Cl	-113.2%	1.7%	176.4*	-7.2%	-19.7%	50.8*
O=C(NCC(c1ccc2c(c1)OCO2)N1CCN(c2ccccc2)CC1)C(=O)Nc1ccc(F)cc1 (centres undefined)	x	-4.7%	x	x	x	x
O=c1[nH]c(=S)[nH]c(O)c1N=Nc1ccc(-c2ccccc2)cc1[N+](=O)[O-]	x	x	58.0*	-10.1%	-4.5%	16.7*
COc1ccc(C=Nc2c(O)ccc3ccccc23)cc1OC	-0.7%	x	x	x	x	x
COc1cc(Nc2nc3c(S(=O)(=O)c4cccc(Cl)c4)nnn3c3ccsc23)cc(OC)c1	x	-5.9%	x	x	x	x
COc1ccc(C2=NOC(C(=O)Nc3ccc4c(c3)OCCO4)C2)cc1OC (centres undefined)	-2.4%	2.8%	18.2	-5.4%	-0.5%	11.2
CC(C)c1ccc(C2=C(O)c3ccccc3C(=O)C2=O)cc1	-16.3%	-8.8%	9.8	-19.7%	-92.2%	-2.5
Cc1ccccc1C(=O)NNC(=S)NC(=O)c1ccccc1	-136.9%	-19.4%	27.8*	3.1%	-62.1%	16.9*
CCn1cc(Br)c(C(=O)Nc2sc3c(c2C(N)=O)CCCC3)n1	-4.1%	-10.9%	-13.8	-11.4%	-0.6%	-1.0
SMILES	NS1 inh	TbPYK inhibitor	Shiga toxin inh	LmPK inhibitor	SARS PLP yeast	Cycloheximide cs
Cc1ccc(-c2nc3ccc(Br)cn3c2CC(C)(C)C)cc1	x	2.5%	x	x	x	x
Clc1ccccc1Sc1cnc2ccccc2n1	16.9%	0.4%	22.9	-5.1%	21.0%	22.5*
OC[C@@H]1CCCN1Cc1nc(-c2cccs2)no1	-1.5%	-8.5%	51.2*	6.8%	-0.4%	19.4*
Fc1cc(F)c2nc(Nc3nc4cc5c(cc4s3)OCO5)sc2c1	-4.6%	-11.9%	26.0	-0.6%	-14.4%	20.7*
Cn1/c(=N/N=C/c2ccccn2)sc2ccccc21	3.7%	5.0%	91.5*	-5.4%	0.1%	51.1*
CCCCOc1ccc(-c2cn3ccccc3n2)cc1[N+](=O)[O-]	-11.3%	3.6%	103.4*	-14.7%	-31.1%	62.0*
Nc1ccc(SCC(=O)Nc2cccc([N+](=O)[O-])c2)cc1	x	-6.1%	51.4	-2.6%	-0.5%	37.1*
C=CCc1cccc(C=Nc2cccn3cc(-c4ccccc4)nc23)c1O	x	-5.8%	69.1*	-24.5%	-3.0%	31.8*
CC(C)(C)CC(=O)NC(=S)Nc1ccccc1C(F)(F)F	-18.4%	-4.3%	-16.1	4.3%	1.7%	1.1
CC1CCN(C(=O)CSc2ccc(-c3cccnc3)nn2)CC1	3.2%	-6.4%	-1.4	-1.6%	-2.7%	2.2
CCc1nnc(SCc2nc(-c3ccccc3F)oc2C)c2cc3sccc3n12	x	0.0%	x	x	x	x
CCOc1ccccc1CN1CCCC(C(=O)Nc2cccc(-n3cccn3)c2)C1 (centres undefined)	0.9%	11.3%	3.6	1.1%	3.0%	-4.1
Cc1ccc(N2CC(NC(=O)CCCc3ccccc3)CC2=O)cc1 (centres undefined)	x	-6.2%	x	x	x	x
C=CCOn1c(=O)c(-c2ccc(OCC)cc2)[n+]([O-])c2ccccc21	3.1%	1.9%	15.1	0.6%	-1.9%	9.2
CN(C)c1ccc(CNC(=O)c2ccc(Cn3c(SCc4ccccc4)nc4cccnc43)cc2)cc1	x	-0.6%	x	x	x	x
S=c1[nH]nc(COc2ccccc2)n1Cc1ccccc1	5.1%	u	-16.0	-22.1%	23.2%	-5.3
NNC(=O)c1ccc(COc2ccc3ccccc3c2)cc1	-36.1%	0.3%	45.4*	0.9%	-0.4%	34.8*
CCC(=O)N/C(=N/c1nc(C)cc(C)n1)Nc1ccccc1	2.7%	4.4%	-11.8	0.3%	2.7%	5.5
N#C/C(=C\c1ccccc1)C(=O)NC1CC1	-0.4%	-3.6%	4.6	-5.9%	-4.1%	8.5
COc1ccc(C2=NOC(C(=O)N3CCOCC3)C2)cc1OC (centres undefined)	-17.5%	2.1%	49.5*	-1.5%	7.5%	17.7*
COC(=O)c1ccc(Oc2nc3c(c(=O)n(C)c(=O)n3C)n2Cc2ccc(Cl)c(Cl)c2)cc1	x	-9.4%	x	x	x	x
CCN(C(C)=O)c1nnc(CSc2nc3ccccc3s2)s1	-47.8%	u	156.9*	-10.4%	-6.4%	24.8*
O=C1OC(Cc2ccccn2)C(=O)C1=C1SCCS1 (centres undefined)	16.0%	6.1%	+	0.0%	12.8%	29.5*
CCCN(C(=O)c1cccc(-n2cccc2)c1)c1c(N)n(Cc2ccccc2)c(=O)[nH]c1=O	x	0.4%	x	x	0.5%	x
O=C(OCn1ncc(Br)c(Br)c1=O)c1ccccc1Cl	-217.3%	-25.1%	-23.6	-2.8%	-29.4%	12.5
CCCCN(C)CCNC(=O)C1CCN(c2nc3ccc(CC)cc3s2)CC1	x	-3.9%	x	x	x	x
Cc1nc(SCc2cccc(Oc3ccccc3)c2)n[nH]1	-172.7%	0.0%	47.4	2.1%	-28.9%	46.5*
Cc1cccnc1NC(=O)c1ccc([N+](=O)[O-])o1	-7.7%	2.1%	2.2	2.5%	12.1%	1.0
CC1CCCC/C1=N\NC(=S)NCCc1ccccc1 (centres undefined)	x	-0.2%	97.6*	-12.4%	3.1%	44.1*
CCCCC1(CC)SCC(=O)NC1=O (centres undefined)	x	5.7%	x	x	x	x

Screening data deposited in PubChem by National Center for Advancing Translational Sciences (NCATS).
